This is part of a sample that, as a whole, favours compounds with a hit. Of some 79,000 tested, about 15% had one in any assay. A number with no mark means an inactive call. Active and inactive are the calls of the source. Rule as the data show it: active = growth inhibition above about 70%; inactive = the rest.
How the values were obtained:
[1] = NCI Yeast Anticancer Drug Screen. Data for the mec2-1 strain (AID 157); conditions: S. cerevisiae mec2-1 strain, hits give high values
How it was run: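 Mutant yeast (mec2-1) grown with compound; growth inhibition relative to vehicle control reported.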

[2] = NCI Yeast Anticancer Drug Screen. Data for the rad14 strain (AID 159);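 also: 0% = growth of vehicle-treated control cultures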; conditions: S. cerevisiae rad14 strain growth inhibition, hits give high values
How it was run: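 Here, inhibition of yeast growth was measured after compound exposure, using a strain with a genetic defect in DNA damage repair and vehicle-treated cultures as the reference.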

[3] = NCI Yeast Anticancer Drug Screen. Data for the sgs1 mgt1 strain (AID 161);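 also: 0% = growth of cultures given vehicle only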; conditions: S. cerevisiae sgs1 mgt1 strain, hits give high values
How it was run: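 This yeast growth screen uses a strain with defined DNA-repair lesions; compound-treated growth is compared with vehicle-treated growth.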

[4] = NCI Yeast Anticancer Drug Screen. Data for the CLN2oe strain (AID 163);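 also: 0% = growth of vehicle-only control cultures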; conditions: S. cerevisiae CLN2oe strain, hits give high values
How it was run: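 Compounds are applied to yeast harbouring a defined cell-cycle control change; reduced growth compared with vehicle-treated controls gives the value.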

[5] = NCI Yeast Anticancer Drug Screen. Data for the cln2 rad14 strain (AID 165);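 also: 0% = growth equal to vehicle treated cultures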; conditions: S. cerevisiae cln2 rad14 strain, hits give high values
How it was run: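 Readout is yeast growth inhibition versus vehicle-treated controls, using a strain with cln2 and rad14 alterations exposed to compound.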

[6] = NCI Yeast Anticancer Drug Screen. Data for the bub3 strain (AID 167); conditions: S. cerevisiae bub3 mutant strain, hits give high values
How it was run: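 Whole-cell yeast assay. The mutant strain was incubated with compounds, and growth inhibition was determined by comparison with vehicle-treated cells.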

[7] = NCI Yeast Anticancer Drug Screen. Data for the wt2 strain (AID 169);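 also: 0% = growth of vehicle-treated yeast cultures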; conditions: S. cerevisiae wt2 strain growth inhibition, hits give high values
How it was run: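 Against vehicle-treated controls, the growth of yeast exposed to each compound was compared, and the inhibition was recorded.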

[8] = NCI Yeast Anticancer Drug Screen. Data for the sgs1 strain (AID 173);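 also: 0% = growth of vehicle-only control cultures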; conditions: S. cerevisiae sgs1 mutant, hits give high values
How it was run: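 Each compound was added to cultures of the altered yeast strain. Growth was recorded, and inhibition was derived by comparison with vehicle controls.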

[9] = NCI Yeast Anticancer Drug Screen. Data for the mlh1 rad18 strain (AID 175); conditions: S. cerevisiae mlh1 rad18 strain growth inhibition, hits give high values
How it was run: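 Genetically defined yeast (DNA repair-deficient) exposed to compounds; growth inhibition determined relative to vehicle.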

[10] = NCI Yeast Anticancer Drug Screen. Data for the rad18 strain (AID 177); conditions: S. cerevisiae rad18 mutant growth inhibition, hits give high values
How it was run: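 Vehicle-treated cultures served as the baseline for scoring compound-induced growth inhibition in DNA-repair-mutant yeast.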

[11] = NCI Yeast Anticancer Drug Screen. Data for the rad52 strain (AID 147);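 also: 0% = growth of vehicle-treated control cultures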; conditions: S. cerevisiae rad52 mutant growth inhibition, hits give high values
How it was run: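 The repair-mutant yeast strain was incubated with compounds, then growth was read and inhibition derived relative to vehicle.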

[12] = NCI Yeast Anticancer Drug Screen. Data for the wt1 strain (AID 149);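 also: 0% = growth of vehicle-treated wt1 cultures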; conditions: S. cerevisiae wt1 strain (SPY 50644) growth inhibition, hits give high values
How it was run: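 Measured: growth of wt1 yeast under compound versus vehicle treatment, reported as inhibition.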

[13] = NCI Yeast Anticancer Drug Screen. Data for the rad50EPP+ strain (AID 151);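 also: 0% = growth of vehicle-treated control cultures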; conditions: S. cerevisiae rad50 mutant strain, hits give high values
How it was run: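 Vehicle-normalised growth inhibition; rad50EPP+ yeast strain, altered in DNA damage repair, compound-treated.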

[14] = NCI Yeast Anticancer Drug Screen. Data for the rad50 strain (AID 155);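 also: 0% = growth of vehicle-only cultures of the same strain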; conditions: S. cerevisiae rad50 strain growth inhibition, hits give high values
How it was run: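 Growth of the mutant yeast was measured after compound exposure and referenced to vehicle-treated cultures.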

[15] = at 5.0 µM (retest, dose inferred, filed as 0.5)
[16] = at 50.0 µM (retest, dose inferred, filed as 5.0)

Q: For Cc1ccc(Nc2c3c(c(C#N)c4nc5ccccc5n24)CCCC3)cc1, which growth inhibition ([1]; at 100.0 µM) is on record?
A: 73% (active)

Q: What about the growth inhibition ([2]; at 1.2 µM) of the same compound?
A: 1%

Q: What about the growth inhibition ([2]; at 3.7 µM) of the same compound?
A: 10%

Q: And the growth inhibition ([2]; at 11.0 µM)?
A: 10%

Q: What about the growth inhibition ([2]; at 33.0 µM) of the same compound?
A: 25%

Q: What about the growth inhibition ([2]; at 100.0 µM) of the same compound?
A: 36%

Q: And the growth inhibition [3, 15]?
A: 16%

Q: And the growth inhibition [3, 16]?
A: 30%

Q: And the growth inhibition ([3]; at 50.0 µM)?
A: 74.5% (active)

Q: What about the growth inhibition ([4]; at 1.2 µM) of the same compound?
A: 20%

Q: What about the growth inhibition ([4]; at 3.7 µM) of the same compound?
A: 34%

Q: What about the growth inhibition ([4]; at 11.0 µM) of the same compound?
A: 21%

Q: And the growth inhibition ([4]; at 33.0 µM)?
A: 70% (active)

Q: What about the growth inhibition ([4]; at 100.0 µM) of the same compound?
A: 62%

Q: And the growth inhibition [5, 15]?
A: 21%

Q: And the growth inhibition [5, 16]?
A: 14%

Q: And the growth inhibition ([5]; at 50.0 µM)?
A: 72.8% (active)

Q: What about the growth inhibition ([6]; at 1.2 µM) of the same compound?
A: 8%

Q: What about the growth inhibition ([6]; at 3.7 µM) of the same compound?
A: 15%

Q: What about the growth inhibition [6, 15] of the same compound?
A: 26%

Q: And the growth inhibition ([6]; at 11.0 µM)?
A: 23%

Q: What about the growth inhibition ([6]; at 33.0 µM) of the same compound?
A: 74% (active)

Q: And the growth inhibition [6, 16]?
A: 34%

Q: What about the growth inhibition ([6]; at 50.0 µM) of the same compound?
A: 78.8% (active)

Q: And the growth inhibition ([6]; at 100.0 µM)?
A: 76% (active)

Q: What about the growth inhibition ([7]; at 1.2 µM) of the same compound?
A: 4%

Q: And the growth inhibition ([7]; at 3.7 µM)?
A: -8%

Q: And the growth inhibition ([7]; at 11.0 µM)?
A: 59%

Q: What about the growth inhibition ([7]; at 33.0 µM) of the same compound?
A: 74% (active)

Q: And the growth inhibition ([7]; at 100.0 µM)?
A: 72% (active)

Q: What about the growth inhibition ([8]; at 1.2 µM) of the same compound?
A: 30%

Q: And the growth inhibition ([8]; at 3.7 µM)?
A: 34%

Q: And the growth inhibition ([8]; at 11.0 µM)?
A: 29%

Q: What about the growth inhibition ([8]; at 33.0 µM) of the same compound?
A: 77% (active)

Q: And the growth inhibition ([8]; at 100.0 µM)?
A: 81% (active)

Q: And the growth inhibition [9, 15]?
A: 28%

Q: What about the growth inhibition [9, 16] of the same compound?
A: 68%

Q: What about the growth inhibition ([9]; at 50.0 µM) of the same compound?
A: 6.1%

Q: What about the growth inhibition ([10]; at 1.2 µM) of the same compound?
A: 6%

Q: What about the growth inhibition ([10]; at 3.7 µM) of the same compound?
A: 27%

Q: And the growth inhibition ([10]; at 11.0 µM)?
A: 38%

Q: And the growth inhibition ([10]; at 33.0 µM)?
A: 75% (active)

Q: What about the growth inhibition ([10]; at 100.0 µM) of the same compound?
A: 72% (active)

Q: With COc1cc(/C=C/c2sc3ccccc3[n+]2C)ccc1N(C)C as the compound, how does the growth inhibition ([11]; at 1.2 µM) read?
A: 1%

Q: And the growth inhibition ([11]; at 3.7 µM)?
A: -2%

Q: What about the growth inhibition ([11]; at 11.0 µM) of the same compound?
A: 0%

Q: And the growth inhibition ([11]; at 33.0 µM)?
A: 67%

Q: What about the growth inhibition ([11]; at 100.0 µM) of the same compound?
A: 93% (active)

Q: What about the growth inhibition ([12]; at 1.2 µM) of the same compound?
A: 0%

Q: And the growth inhibition ([12]; at 3.7 µM)?
A: -1%

Q: What about the growth inhibition ([12]; at 11.0 µM) of the same compound?
A: -1%

Q: And the growth inhibition ([12]; at 33.0 µM)?
A: 30%

Q: What about the growth inhibition ([12]; at 100.0 µM) of the same compound?
A: 97% (active)

Q: What about the growth inhibition ([13]; at 1.2 µM) of the same compound?
A: -1%

Q: And the growth inhibition ([13]; at 3.7 µM)?
A: 4%

Q: And the growth inhibition ([13]; at 11.0 µM)?
A: 11%

Q: What about the growth inhibition ([13]; at 33.0 µM) of the same compound?
A: 31%

Q: And the growth inhibition ([13]; at 100.0 µM)?
A: 87% (active)

Q: And the growth inhibition ([14]; at 1.2 µM)?
A: -4%

Q: And the growth inhibition ([14]; at 3.7 µM)?
A: 6%

Q: What about the growth inhibition [14, 15] of the same compound?
A: 3%

Q: What about the growth inhibition ([14]; at 11.0 µM) of the same compound?
A: -18%

Q: What about the growth inhibition ([14]; at 33.0 µM) of the same compound?
A: 65%

Q: And the growth inhibition [14, 16]?
A: 4%

Q: And the growth inhibition ([14]; at 50.0 µM)?
A: 67.8%

Q: And the growth inhibition ([14]; at 100.0 µM)?
A: 96% (active)

Q: And the growth inhibition ([1]; at 1.2 µM)?
A: 0%

Q: And the growth inhibition ([1]; at 3.7 µM)?
A: 0%

Q: And the growth inhibition [1, 15]?
A: 3%

Q: What about the growth inhibition ([1]; at 11.0 µM) of the same compound?
A: 2%

Q: And the growth inhibition ([1]; at 33.0 µM)?
A: 69%

Q: And the growth inhibition [1, 16]?
A: 0%

Q: And the growth inhibition ([1]; at 50.0 µM)?
A: 61.1%

Q: What about the growth inhibition ([1]; at 100.0 µM) of the same compound?
A: 98% (active)

Q: What about the growth inhibition ([2]; at 1.2 µM) of the same compound?
A: -4%

Q: What about the growth inhibition ([2]; at 3.7 µM) of the same compound?
A: -7%

Q: What about the growth inhibition ([2]; at 11.0 µM) of the same compound?
A: -2%

Q: And the growth inhibition ([2]; at 33.0 µM)?
A: 88% (active)

Q: What about the growth inhibition ([2]; at 100.0 µM) of the same compound?
A: 99% (active)

Q: And the growth inhibition [3, 15]?
A: 2%

Q: What about the growth inhibition [3, 16] of the same compound?
A: 7%

Q: And the growth inhibition ([3]; at 50.0 µM)?
A: 93.5% (active)

Q: And the growth inhibition ([4]; at 1.2 µM)?
A: -5%

Q: What about the growth inhibition ([4]; at 3.7 µM) of the same compound?
A: -2%

Q: What about the growth inhibition ([4]; at 11.0 µM) of the same compound?
A: -2%

Q: What about the growth inhibition ([4]; at 33.0 µM) of the same compound?
A: 50%

Q: And the growth inhibition ([4]; at 100.0 µM)?
A: 96% (active)

Q: What about the growth inhibition [5, 15] of the same compound?
A: -2%

Q: And the growth inhibition [5, 16]?
A: -1%

Q: What about the growth inhibition ([5]; at 50.0 µM) of the same compound?
A: 33.6%

Q: What about the growth inhibition ([6]; at 1.2 µM) of the same compound?
A: -2%

Q: And the growth inhibition ([6]; at 3.7 µM)?
A: 1%

Q: What about the growth inhibition [6, 15] of the same compound?
A: 3%

Q: And the growth inhibition ([6]; at 11.0 µM)?
A: -2%

Q: And the growth inhibition ([6]; at 33.0 µM)?
A: 68%

Q: And the growth inhibition [6, 16]?
A: 85% (active)

Q: What about the growth inhibition ([6]; at 50.0 µM) of the same compound?
A: 64.5%

Q: And the growth inhibition ([6]; at 100.0 µM)?
A: 97% (active)

Q: And the growth inhibition ([7]; at 1.2 µM)?
A: 0%

Q: And the growth inhibition ([7]; at 3.7 µM)?
A: -1%

Q: And the growth inhibition ([7]; at 11.0 µM)?
A: -2%

Q: And the growth inhibition ([7]; at 33.0 µM)?
A: 62%

Q: What about the growth inhibition ([7]; at 100.0 µM) of the same compound?
A: 97% (active)

Q: And the growth inhibition ([8]; at 1.2 µM)?
A: 0%

Q: And the growth inhibition ([8]; at 3.7 µM)?
A: 0%

Q: What about the growth inhibition ([8]; at 11.0 µM) of the same compound?
A: -1%

Q: What about the growth inhibition ([8]; at 33.0 µM) of the same compound?
A: 82% (active)

Q: And the growth inhibition ([8]; at 100.0 µM)?
A: 97% (active)

Q: What about the growth inhibition ([10]; at 1.2 µM) of the same compound?
A: 2%

Q: What about the growth inhibition ([10]; at 3.7 µM) of the same compound?
A: 5%

Q: And the growth inhibition ([10]; at 11.0 µM)?
A: 2%

Q: What about the growth inhibition ([10]; at 33.0 µM) of the same compound?
A: 73% (active)

Q: What about the growth inhibition ([10]; at 100.0 µM) of the same compound?
A: 96% (active)
